# In PubChem BioAssay AID2546 (National Center for Advancing Translational Sciences (NCATS), 2010):
# The campaign covered roughly 310,000 compounds. About 11,000 (3.5%) were called active. Entries that show only a call come without a potency. Inconclusive results (about 8%) are left out. The sample holds actives, similar compounds and a random draw of the others, so the mix is not that of the screen. Calls follow the shape of the dose curve; as a rule, active = well fitted inhibition curve with a large enough effect; inconclusive = small, poorly fitted or top-dose-only effect, or effect the other way; inactive = flat fitted curve, though single readings scatter.
# Assay: VP16 counterscreen qHTS for inhibitors of ROR gamma transcriptional activity;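 also: Gal4-VP16 expression switched on by copper sulfate through the metallothionein promoter; nearly all actives have a fitted effect of over 50% in size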
# Conditions: Drosophila S2 Gal4-VP16 UAS-luciferase, luminescence, 20 h; series mostly up to 53.6 µM
# Potency is read from the fitted curve at half-maximal effect.
SMILES,Potency,"activity, negative = inhibition"
CCOc1ccc(CCNC(=O)CCc2nnc3ccc(N4CCCC4)nn23)cc1OCC,inactive,–
COc1ccc(C)cc1NC(=O)C(OC(=O)c1cccc(S(=O)(=O)N(C)c2ccccc2)c1)c1ccccc1 (stereo unspecified),inactive,–
O=C(COC(=O)c1cccs1)Nc1ccccc1Cl,inactive,–
CCOc1ccc(C(C(=O)NC2CCCC2)N(C(=O)c2snc(C(N)=O)c2N)C2CCCC2)cc1 (stereo unspecified),inactive,–
Cc1ccc(-c2csc(NNC(=O)c3ccccc3)n2)cc1,7.08 µM (active),–
COc1ccc2c(c1OC)C(=O)N(c1ccc(O)cc1)C2,inactive,–
COc1cc(CN2CCC(n3nccc3NC(=O)CCCc3ccccc3)CC2)ccc1O,inactive,–
Cc1cc(Oc2ccc(Cl)cc2)nc(SCC(=O)c2ccccc2)n1,inactive,–
O=C(Nc1cccc(NC(=O)c2ccc(Br)cc2)c1)c1ccccc1,inactive,–
CCOC(=O)c1ccc(NC(=O)C2CC(=O)Nc3nc4ccccc4n32)cc1 (stereo unspecified),inactive,–
Cc1cc(Cl)ccc1C(=O)C1CCCN(C(=O)c2nonc2C)C1 (stereo unspecified),inactive,–
CCCCn1c(N)c(N(CC)C(=O)c2ccccc2C(F)(F)F)c(=O)[nH]c1=O,inactive,–
CSCC[C@H](NC(=O)N1CCn2c1nc1ccccc12)C(=O)NC1CCCCC1,inactive,–
COc1cc2cc(C(=O)N/N=C/c3cccc(OC)c3OC)[nH]c2cc1OC,inactive,–
COc1ccccc1C(=O)NC(CCSC)C(=O)NNC(=O)c1csc(N2CCOCC2)n1 (stereo unspecified),inactive,–
CCc1ccc2c(c1)C1(NN=C(c3ccccc3)S1)C(=O)N2 (stereo unspecified),6.31 µM (active),–
Cc1nc2sc(C(c3ccco3)N3CCOCC3)c(O)n2n1 (stereo unspecified),inactive,–
Cc1ccc(NS(=O)(=O)c2ccc3c(c2)oc(=O)n3C)c(C)c1,inactive,–
CCn1c(CC(=O)Nc2ccccc2C)nnc1SCC(=O)NC1=NCCS1,inactive,–
c1ccc2c(Nc3ccncc3)nc(-c3ccoc3)nc2c1,inactive,–
Cc1ccc(C)c(NC(=O)c2cc(-c3cc(C)cc(C)c3O)n[nH]2)c1,inactive,–
COc1cc(/C=N/NC(=O)Cc2ccccc2)cc(OC)c1OC,inactive,–

SMILES,Potency,"activity, negative = inhibition"
CCN(CC)S(=O)(=O)c1ccc(C(=O)N2CCN(C3=NS(=O)(=O)c4ccccc43)CC2)cc1,inactive,–
CCc1c(C)nc(SCC(=O)NC2CCCC2)[nH]c1=O,inactive,–
Cc1ccc(Oc2nc(-c3ccccn3)nc3ccccc23)cc1,3.16 µM (active),–
Cc1ccc(/C=N/NC(=S)Nc2cccc(S(=O)(=O)N(C)C)c2)o1,15.8 µM (active),–
CCOc1ccc(C)cc1S(=O)(=O)NC1CCCCCC1,inactive,–
CC(=O)Nc1cccc(/C(C)=N/NC(=O)c2c(-c3ccccc3Cl)noc2C)c1,20 µM (active),–
O=C(Oc1cccc(C(=S)N2CCOCC2)c1)c1cccc(Cl)c1,inactive,–
COc1ccc(C(=O)NNC(=S)NC(=O)c2ccccc2)cc1,8.91 µM (active),–
CCOC(=O)c1ccc(NC2Nc3cc(C)nn3S2)cc1 (stereo unspecified),inactive,–
COc1cc(C)c(C)cc1S(=O)(=O)N1CCCc2ccccc21,inactive,–
Oc1ccc(-c2cccc(-c3ccc(O)cc3)c2)cc1,inactive,–
O=C(O)C[C@@H]1NC(=O)[C@H](Cc2ccccc2)NC1=O,inactive,–
CC(C)(C)Cc1nnc(NC(=O)c2cc(-c3ccccc3)nc3ccccc23)s1,12.6 µM (active),–
O=C(C1CCN(Cc2ccc(Cl)cc2)CC1)N1CCN(Cc2ccc3c(c2)OCO3)CC1,inactive,–
C/C(=N\NC(=O)c1ccc(C)cc1)C1C(=O)c2ccccc2C1=O,0.562 µM (active),–
CC(=N\NC(=O)c1cc(Br)ccc1O)/C(=N/O)C(=O)Nc1ccccc1,11.2 µM (active),–
CC(=O)N1CCN(c2ccc(NCc3ccc(C(C)C)cc3)cc2)CC1,1.12 µM (active),–
O=C(NCc1ccccc1Cl)C1CCN(S(=O)(=O)c2cccc3nonc23)CC1,inactive,–
C/C(=N\O)C1(C)N(O)C(C)(C)C(c2ccc(Br)cc2)=[N+]1[O-] (stereo unspecified),inactive,–
O=C(O)c1cccc(NC(=O)c2cc(-c3cccc(Cl)c3)nc3ccccc23)c1,inactive,–
O=C(O)c1ccccc1C(=O)Nc1nc(-c2ccccc2)cs1,inactive,–
O=c1c2ccccc2nc2n1C(CSCc1ccccc1)CS2 (stereo unspecified),–,5.71% [at 0.365 µM] (inactive)

SMILES,Potency,"activity, negative = inhibition"
CN(CCc1ccccn1)C(=O)c1ccc(OC2CCN(CCc3ccccc3)CC2)cc1,inactive,–
Cc1ccc(Nc2nc(-c3sc(NC(=O)c4ccccc4)nc3C)cs2)cc1,inactive,–
O=C(CCNC(=O)c1ccc([N+](=O)[O-])cc1)Nc1ccccc1N1CCOCC1,inactive,–
COCCN(CCOC)C(=S)Nc1ccccc1Cl,inactive,–
Clc1ccc(CN2CCN(/N=C/c3cccnc3)CC2)cc1,inactive,–
Cc1ccc(-c2cc(C(=O)NN)n[nH]2)o1,inactive,–
N#CNC1=NCN(CCc2ccccc2)CN1,inactive,–
FC(F)(F)Oc1ccc(NC(=S)NCc2ccccc2)cc1,11.2 µM (active),–
CC1CCN(c2ccc(C(=O)Nc3nnc(C4CC4)s3)cc2[N+](=O)[O-])CC1,17.8 µM (active),–
Cc1cccc(-n2ncc(Cl)c(Cl)c2=O)c1,14.1 µM (active),–
Fc1ccc(CSc2nnc(-c3cc4c(s3)-c3ccccc3CC4)o2)cc1,inactive,–
CCn1cc(C(=O)NCCC(=O)NCCO)c(=O)c2cc3c(cc21)OCO3,inactive,–
C/C(=N\NC(=S)NCc1ccccc1)C1CCCCC1,1 µM (active),–
CCN(CC)c1ccc(/C=N/Nc2nc(C)cc(C)n2)c(O)c1,4.47 µM (active),–
Cc1cc(=O)n2nc(N3CCC(C(=O)Nc4c(F)c(F)c(F)c(F)c4F)CC3)sc2n1,inactive,–
CC(=O)Nc1ccc(NC(=O)CC2CCCC2)cc1,inactive,–
CN(C)/N=C/c1cc(Cl)cc([N+](=O)[O-])c1O,inactive,–
Cc1ccc(C(C)C)c(OCCSc2nc3ccccc3n2CC(=O)O)c1,inactive,–
CC(=O)c1ccc(NC(=O)c2sc3nc4n(c(=O)c3c2C)CCCCC4)cc1,inactive,–
COc1ccc(NC(=O)CCNC(=O)Cn2cnc3sc4c(c3c2=O)CCCC4)cc1OC,inactive,–
CCC(C)[C@H](NC(=O)N1CCn2c1nc1ccccc12)C(=O)NCc1ccc(OC)cc1 (stereo partly specified),inactive,–
Cc1c(C(=O)NC2CCCCC2)oc2ccccc12,inactive,–

SMILES,Potency,"activity, negative = inhibition"
Cc1nn(C)cc1C(=O)Nc1ccccc1Br,inactive,–
O=C(CN(C(=O)CCC(=O)Nc1nccs1)c1ccc(F)cc1)NCc1ccc2c(c1)OCO2,inactive,–
CC(C)CC(=O)N1CCN(Cc2cccc(Cl)c2)CC1,inactive,–
COC(=O)c1cc(NC2c3ccccc3C(=O)N2c2ccc(Cl)cn2)cc(C(=O)OC)c1 (stereo unspecified),11.2 µM (active),–
O=S(=O)(c1ccccc1)c1nc(-c2ccccc2)oc1NCCCN1CCOCC1,inactive,–
CC(=O)CCC(=O)c1ccc2ccccc2c1,inactive,–
Cc1ccc(O)c(NC(=O)c2cc(-c3ccco3)on2)c1,inactive,–
C=C(C)COc1ccc(-c2ncncc2-c2ccc(OC)cc2)c(O)c1,inactive,–
COC(=O)Cc1ccc(NC(=S)NCc2ccco2)cc1,inactive,–
Cc1cccc(NC(=O)Nc2nnc(-c3ccccc3)o2)c1,inactive,–
C=C(C(C)=O)C(O)c1ccc([N+](=O)[O-])cc1 (stereo unspecified),10 µM (active),–
CCOc1ccc2[nH]c(C(=O)N/N=C/c3cccc(OC)c3OC)cc2c1,inactive,–
Cn1c(=O)[nH]c(=O)c2c1nc(N1CCN(C(c3ccccc3)c3ccccc3)CC1)n2CCO,inactive,–
CC(C)(C)NC(=O)C(=O)NN=C1CCCCCCC1,inactive,–
Cc1ccc(OC(=O)c2cc3ccccc3o2)cc1,inactive,–
Nc1nonc1-n1nnc(C(=O)N/N=C/C2CCCCC2)c1-c1ccccc1,inactive,–
COC(=O)c1ccc(NC(=S)NN2CCOCC2)cc1,inactive,–
Cc1cc(C)c(NC(=O)CN2CCCCCC2)c(C)c1,inactive,–
CC(C)(C)C(=O)NC1CC2CCCC(C1)N2C(=O)Nc1ccccc1F (stereo unspecified),inactive,–
CCOC(=O)N1CCN(S(=O)(=O)c2ccc(Br)cc2)CC1,inactive,–
O=C(c1ccc(OC2CCN(C/C=C/c3ccc(F)cc3)CC2)cc1)N1CCCCC1,inactive,–
CCOc1cc2[nH]c(=S)n(Cc3ccc(C(=O)N4CCN(C)CC4)cc3)c(=O)c2cc1OCC,inactive,–

SMILES,Potency,"activity, negative = inhibition"
O=C(Nc1ccccc1Cl)Nn1cnnc1,inactive,–
O=c1c(-c2cccc(Cl)c2)c[nH]n1-c1ccccc1,inactive,–
CC(=O)c1ccc(Oc2cc(C)nc(-n3nc(C)cc3C)n2)cc1,6.31 µM (active),–
Cn1cccc1C(=O)N1CCc2ccccc2C1,inactive,–
COc1ccc(OC)c(S(=O)(=O)N2CCCC(C(=O)NCCc3ccccc3)C2)c1 (stereo unspecified),inactive,–
COc1ccc(N2C(=O)CNC2=S)cc1,inactive,–
Oc1ccc(Br)cc1/C=N/Nc1ccccn1,10 µM (active),–
O=C(CSc1ccc(-c2ccc(Br)cc2)nn1)NCC1CCCO1 (stereo unspecified),inactive,–
O=C(NCCCc1ccccc1)C(=O)c1c[nH]c2ccccc12,inactive,–
Cc1cccc(-c2nc(Nc3ccc(O)cc3)c3ccccc3n2)c1,inactive,–
CCN(CC)c1ccc(/C=N/NC(=O)CNC(=O)c2cccnc2)cc1,inactive,–
COc1ccc(CCNC(=O)NS(=O)(=O)c2ccc(C)cc2)cc1OC,inactive,–
O=C(Nc1ccc(NC(=O)c2cccs2)cc1)c1ccc2ccccc2c1,inactive,–
O=C(N/N=C/c1ccc([N+](=O)[O-])o1)c1cn(-c2ccccc2)nc1-c1ccc(F)cc1,inactive,–
O=S(=O)(Nc1ccccc1Cl)c1cccc2nsnc12,inactive,–
CC1=NN(C(=O)CCc2ccccc2O)C(O)(C(F)(F)F)C1 (stereo unspecified),12.6 µM (active),–
Cc1ccc2c(cnn2C(=O)CCC(=O)NC2CCCC2)c1,inactive,–
CCOC(=O)C1(CCOC)CCN(Cc2cc3ccccc3s2)CC1,inactive,–
